From PubChem BioAssay AID2642 (Johns Hopkins Ion Channel Center, 2010)
Out of some 310,000 compounds screened, about 3,900 (1.3%) were called active.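 Rule for the calls: active = compounds whose thallium flux B-score, printed positive for inhibition, exceeds three library SD while starting fluorescence stays within three; inactive = the rest.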 Many of the other results were omitted from the sample, so actives are more common in it than they were.

target: Potassium voltage-gated channel subfamily KQT member 1 (Homo sapiens) (UniProt P51787); test: KCNQ1 potassium current blockers – cell-based, thallium flux, high-throughput, primary screen (AID 2642); settings: CHO-K1 KCNQ1, FluxOR thallium flux fluorescence, at 10 µM; active compounds read high;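 note: channel opened by potassium depolarization with thallium stimulus after 20 min compound exposure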
Sequence (P51787 whole entry, looked up): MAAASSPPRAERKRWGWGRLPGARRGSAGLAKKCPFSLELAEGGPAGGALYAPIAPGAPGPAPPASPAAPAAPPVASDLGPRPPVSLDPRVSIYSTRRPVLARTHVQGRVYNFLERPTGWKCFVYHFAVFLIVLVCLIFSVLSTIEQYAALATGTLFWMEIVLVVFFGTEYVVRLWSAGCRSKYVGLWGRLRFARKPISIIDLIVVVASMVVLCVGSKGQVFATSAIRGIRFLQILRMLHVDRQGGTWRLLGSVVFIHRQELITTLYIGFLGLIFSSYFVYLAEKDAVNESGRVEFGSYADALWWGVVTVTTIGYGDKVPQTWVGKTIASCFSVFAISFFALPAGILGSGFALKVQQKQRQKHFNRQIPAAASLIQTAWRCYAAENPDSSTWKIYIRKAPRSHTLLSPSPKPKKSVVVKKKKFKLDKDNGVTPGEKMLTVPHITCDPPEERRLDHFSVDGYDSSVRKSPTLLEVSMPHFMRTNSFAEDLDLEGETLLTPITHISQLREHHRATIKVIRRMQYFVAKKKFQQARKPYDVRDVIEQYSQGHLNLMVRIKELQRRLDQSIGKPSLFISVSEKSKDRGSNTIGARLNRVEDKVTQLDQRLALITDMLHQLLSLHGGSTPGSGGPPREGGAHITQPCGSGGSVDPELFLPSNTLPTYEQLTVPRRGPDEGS

B-score, inactive:
O=C(COC(=O)/C=C/c1cccs1)NC1CCCCC1
O=C(Nc1ncc([N+](=O)[O-])s1)C1COc2ccccc2O1 (centres undefined)
COCc1c(C(=O)OCc2c(C)noc2C)oc2ccccc12
COc1ccc(CN(C)C(=O)Cc2c[nH]c3ccccc23)c(OC)c1OC
O=C(CSc1ncn[nH]1)N/N=C/c1ccc(F)cc1
COc1ccccc1N1CCN(C(=O)c2cn(-c3ccccc3)nc2-c2cccnc2)CC1
CCC(O)C1CCN(Cc2cn(-c3ccc(OC)cc3)nc2-c2cccc(F)c2)CC1 (centres undefined)
Cc1ccccc1Cn1c(=O)[nH]c2ccccc21
O=C(CC1C(=O)NCCN1Cc1ccc(-c2ccccc2)cc1)NCc1ccncc1 (centres undefined)
O=C(Nc1ccccc1N1CCCC1)c1ccc2ccccc2c1
COc1cccc2c1OCC(C(=O)NCc1ccc(Cl)cc1Cl)=C2
Cc1cc(C)cc(NC(=S)NCc2ccc(F)cc2)c1
Cc1ccc2c(c1)N(CCCC(=O)NCc1cccnc1)C(=O)CO2
Cc1ccc(-n2ncc(C(=O)NC3CC3)c2C2CCN(C(=O)OC(C)(C)C)CC2)c(C)c1
CC(C(=O)Nc1ccc(O)c(C(=O)O)c1)N1C(=O)/C(=C/c2cccs2)SC1=S (centres undefined)
COc1ccc(C(CNC(=O)c2ccc(S(=O)(=O)Nc3ccccc3C)cc2)N2CCOCC2)cc1 (centres undefined)
CCCCCCOc1ccc(OC(=O)c2cccnc2)cc1
COCOc1cc(O)c(C(=O)/C=C/c2ccc(OCOC)c(OCOC)c2)c(OCOC)c1
C=CCOc1cccc(C2C(C(=O)c3ccc(C)o3)=C(O)C(=O)N2CCCn2ccnc2)c1 (centres undefined)
CCOC(=O)c1ccc(NC(=O)CSc2nnc(COc3ccccc3OC)n2C)cc1
Cc1cc(C)c(S(=O)(=O)N2CCCC2CNC(=O)c2ccc3c(c2)OCO3)c(C)c1 (centres undefined)
O=C(CN1CCN(c2ccccn2)CC1)Nc1ccc(Br)cc1
Clc1ccc2nc(CSc3ccccc3)cn2c1
Cc1cccc(CNS(=O)(=O)c2ccc(-c3cnc(C4CC4)o3)cc2)c1
COCc1cc(C)nc2sc3c(=O)n(-c4cccc5ccccc45)nnc3c12
CCOc1ccc(C(=O)NCC(=O)N2CCCCCCC2)cc1OCC
CC(C)N(C(=O)Cn1cc(S(=O)(=O)CC(=O)N2CCOCC2)c2ccccc21)C(C)C
O=C(NCc1ccccc1Cl)C1CCN(S(=O)(=O)N2CCOCC2)CC1
CCOC(=O)CCc1c(C)c(C#N)c2[nH]c3ccccc3n2c1=O
CC(OC(=O)CN1C(=O)COc2ccccc21)C(=O)NCc1ccc(F)cc1 (centres undefined)
CCOC(=O)CN(C(=O)COc1nc(C)cc(C)c1C#N)c1ccc(Cl)cc1
COc1ccc(/C=N/n2c(C)cc(C)cc2=O)cc1
CC(C)CCN(C(=O)c1csnn1)C(C(=O)NC1CCCC1)c1ccccc1 (centres undefined)
Cc1cccc(NC(=O)c2ccc([N+](=O)[O-])o2)c1
OCCN1CCN(c2nnc(-c3ccccc3)c3ccccc23)CC1
COc1ccc(OC)c(S(=O)(=O)NCCC(C)C)c1
COCCNC(=O)CN(Cc1ccco1)C(=O)CCC(=O)Nc1nccs1
CC(NCC(=O)Nc1cc(Cl)cc(Cl)c1)c1ccccc1 (centres undefined)
COc1ccc(OC)c(CCNC(=O)CCn2ccc3cc(S(=O)(=O)N4CCCC4)ccc32)c1
COC(=O)c1c(NC(=O)COC(=O)[C@@H](NS(=O)(=O)c2ccccc2)C(C)C)sc2c1CCC2
Cc1ccccc1C(=O)NNC(=O)CN1C(=O)c2ccccc2C1=O
CC1(C(=O)NCCc2c[nH]c3ccccc23)C=CC2(CCCCC2)N1C(=O)c1ccccc1 (centres undefined)
CC(=O)C(C)n1cnc2scc(-c3ccc(C)cc3)c2c1=O (centres undefined)
Cc1nnc(SCC(=O)Nc2ncc3c(n2)CC(C)(C)CC3=O)s1
Cc1ccc(C)c(NC(CC(=O)c2ccccc2)C(=O)OCC(=O)c2cccs2)c1 (centres undefined)
CCOc1ccc(OCCSc2nc3ccccc3n2CC(=O)O)cc1
c1ccc(-c2ccc3c(c2)NC(C2Nc4cc(-c5ccccc5)ccc4O2)O3)cc1 (centres undefined)
O=C(CCCN1C(=O)/C(=C\c2ccccc2)SC1=S)Nc1ccccc1O
COc1ccc(CCNc2ncnc3c2nnn3Cc2ccccc2)cc1
COc1ccc(C2=NOC(Cn3nc(C(=O)NCc4ccc5c(c4)OCO5)cc3-c3ccccc3)C2)cc1 (centres undefined)
N#C/C(=C/c1ccc(N2CCOCC2)o1)C(=O)N1CCOCC1
COc1ccc(-c2csc3ncnc(Oc4ccc5c(C)cc(=O)oc5c4)c23)cc1
O=C(/C=C/c1ccc(F)cc1)Nc1cccc(S(=O)(=O)Nc2cccc(C(F)(F)F)c2)c1
CCOC(=O)c1cc(C)sc1NC(=O)C1CCC1

B-score, active:
Cc1ccc(N2CCN(S(=O)(=O)c3ccc(F)cc3)CC2)c(C)c1 7
Fc1ccc(N2N=C(c3cccs3)CC2c2ccco2)c(F)c1 (centres undefined) 6
Cc1cc(C)cc(N(CC(=O)N2CC=C(c3ccccc3)CC2)S(=O)(=O)c2c(C)noc2C)c1 6
O=C(NCC(F)(F)F)Nc1nnc(C(F)(F)F)s1 6
O=C(/C=C/Sc1ncn[nH]1)c1ccc(Cl)cc1 7
S=C(NCC1CCCO1)N1CCN(c2ccc(Cl)c(Cl)c2)CC1 (centres undefined) 7
O=C1CCc2cc(S(=O)(=O)N3CCC(C(=O)NCc4ccccc4Cl)CC3)ccc2N1 8
COc1ccc(/C=C2\CCCC3C2=NN(C(=O)c2scnc2C)C3c2ccc(OC)cc2)cc1 (centres undefined) 8
O=C(Nc1cccc([N+](=O)[O-])c1)N1CCc2ccccc2C1 7
C=CCC1(CC=C)CCCN1C(=O)c1cc(COc2ccc(-n3cncn3)cc2)on1 11
COc1ccccc1C1CC(=O)n2c(nc(-c3ccccc3)c2-c2ccccc2)S1 (centres undefined) 7
CC1Cc2ccccc2N1C(=O)c1cc2sccc2n1Cc1ccccc1 (centres undefined) 6
Cc1nc(N2CCN(c3ccccn3)CC2)c2c(C)c(C(=O)Nc3ccc(F)cc3)sc2n1 10
N#Cc1c(-c2ccccc2)nc(SCc2cccc(C(F)(F)F)c2)[nH]c1=O 8
CCCCCCCCCCOC(=O)Cn1c(COc2cccc(OC)c2)[n+](C)c2ccccc21 8
